This note sets out measurements from publication PMC11006913.

Common to all, as to experiment: PBM; 200 nM protein, PBS
Common to all, as to details: dsDNA, one strand shown

For assay [1], the target named is HESX1 (Homo sapiens, UniProt Q9UBX0 95-180, R165K).
The target of assay [2] is SHOX (Homo sapiens, UniProt O15266 103-189).
Another assay addresses ALX4 (Homo sapiens, UniProt Q9H161 200-286, Q225E).
For assay [3], the target named is HESX1 (Homo sapiens, UniProt Q9UBX0 95-180).
The target in the next assay is MSX2 (Homo sapiens, UniProt P35548 130-214, R199I).
MSX2, sequence (P35548 130-214 R199I): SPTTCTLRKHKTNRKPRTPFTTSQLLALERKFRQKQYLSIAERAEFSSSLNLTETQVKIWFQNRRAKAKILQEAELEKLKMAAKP
Assay [4] has as its target ALX1 (Homo sapiens, UniProt Q15699 118-204, L144V).
The target of assay [5] is ALX3 (Homo sapiens, UniProt O95076 139-225, N203Q).
ALX3 (Homo sapiens, UniProt O95076 139-225, N203Q), sequence (O95076 139-225 N203Q): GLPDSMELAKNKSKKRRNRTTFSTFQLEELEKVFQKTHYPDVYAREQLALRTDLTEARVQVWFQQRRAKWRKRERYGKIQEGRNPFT
The target of assay [6] is SHOX (Homo sapiens, UniProt O15266 103-189, R173C).
SHOX (Homo sapiens, UniProt O15266 103-189, R173C), sequence (O15266 103-189 R173C): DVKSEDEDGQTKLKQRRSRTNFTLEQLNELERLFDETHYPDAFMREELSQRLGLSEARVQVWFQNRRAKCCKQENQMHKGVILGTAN
The target in assay [7] is ALX1 (Homo sapiens, UniProt Q15699 118-204, L144R).
ALX1 (Homo sapiens, UniProt Q15699 118-204, L144R), sequence (Q15699 118-204 L144R): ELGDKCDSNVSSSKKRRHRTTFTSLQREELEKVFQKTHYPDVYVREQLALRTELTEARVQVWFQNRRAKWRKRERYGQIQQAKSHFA
Assay [8] addresses ALX3 (Homo sapiens, UniProt O95076 139-225).
In assay [9] the target is PROP1 (Homo sapiens, UniProt O75360 56-141).
PROP1 (Homo sapiens, UniProt O75360 56-141), sequence (O75360 56-141): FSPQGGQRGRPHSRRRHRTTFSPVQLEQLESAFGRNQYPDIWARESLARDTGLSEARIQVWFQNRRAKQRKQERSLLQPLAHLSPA
The target of assay [10] is HESX1 (Homo sapiens, UniProt Q9UBX0 95-180, R109Q).
HESX1 (Homo sapiens, UniProt Q9UBX0 95-180, R109Q), sequence (Q9UBX0 95-180 R109Q): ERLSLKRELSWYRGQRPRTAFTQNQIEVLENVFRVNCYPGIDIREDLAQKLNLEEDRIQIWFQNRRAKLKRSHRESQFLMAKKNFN
In assay [11] the target is PROP1 (Homo sapiens, UniProt O75360 56-141, R99H).
PROP1 (Homo sapiens, UniProt O75360 56-141, R99H), sequence (O75360 56-141 R99H): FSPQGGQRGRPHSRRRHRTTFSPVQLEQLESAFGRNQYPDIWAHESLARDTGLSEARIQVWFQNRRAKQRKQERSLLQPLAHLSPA
Assay [12] deals with ALX3 (Homo sapiens, UniProt O95076 139-225, L168Q).
ALX3 (Homo sapiens, UniProt O95076 139-225, L168Q), sequence (O95076 139-225 L168Q): as the sequence (O95076 139-225 N203Q) above, with L30Q, Q65N counted along it
The target in assay [13] is HESX1 (Homo sapiens, UniProt Q9UBX0 95-180, P111T).
HESX1 (Homo sapiens, UniProt Q9UBX0 95-180, P111T), sequence (Q9UBX0 95-180 P111T): as the sequence (Q9UBX0 95-180 R109Q) above, with Q15R, P17T counted along it
The target of assay [14] is ALX3 (Homo sapiens, UniProt O95076 139-225, L168V).
ALX3 (Homo sapiens, UniProt O95076 139-225, L168V), sequence (O95076 139-225 L168V): as the sequence (O95076 139-225 N203Q) above, with L30V, Q65N counted along it
In assay [15] the target is PROP1 (Homo sapiens, UniProt O75360 56-141, F88S).
PROP1 (Homo sapiens, UniProt O75360 56-141, F88S), sequence (O75360 56-141 F88S): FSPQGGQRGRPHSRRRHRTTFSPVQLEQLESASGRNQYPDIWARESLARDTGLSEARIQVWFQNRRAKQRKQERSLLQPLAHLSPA
The target in assay [16] is HESX1 (Homo sapiens, UniProt Q9UBX0 95-180, F115L).
HESX1 (Homo sapiens, UniProt Q9UBX0 95-180, F115L), sequence (Q9UBX0 95-180 F115L): as the sequence (Q9UBX0 95-180 R109Q) above, with Q15R, F21L counted along it
Assay [17] concerns the target ALX1 (Homo sapiens, UniProt Q15699 118-204).
The target in assay [18] is ALX3 (Homo sapiens, UniProt O95076 139-225, N203S).
ALX3 (Homo sapiens, UniProt O95076 139-225, N203S), sequence (O95076 139-225 N203S): as the sequence (O95076 139-225 N203Q) above, with Q65S counted along it

ALX1 (Homo sapiens, UniProt Q15699 118-204, L144V), sequence (Q15699 118-204 L144V): as the sequence (Q15699 118-204 L144R) above, with R27V counted along it
ALX1 (Homo sapiens, UniProt Q15699 118-204), sequence (Q15699 118-204): as the sequence (Q15699 118-204 L144R) above, with R27L counted along it
SHOX (Homo sapiens, UniProt O15266 103-189), sequence (O15266 103-189): as the sequence (O15266 103-189 R173C) above, with C71R counted along it
HESX1 (Homo sapiens, UniProt Q9UBX0 95-180, R165K), sequence (Q9UBX0 95-180 R165K): as the sequence (Q9UBX0 95-180 R109Q) above, with Q15R, R71K counted along it
HESX1 (Homo sapiens, UniProt Q9UBX0 95-180), sequence (Q9UBX0 95-180): as the sequence (Q9UBX0 95-180 R109Q) above, with Q15R counted along it
ALX3 (Homo sapiens, UniProt O95076 139-225), sequence (O95076 139-225): as the sequence (O95076 139-225 N203Q) above, with Q65N counted along it
ALX4, sequence (Q9H161 200-286 Q225E): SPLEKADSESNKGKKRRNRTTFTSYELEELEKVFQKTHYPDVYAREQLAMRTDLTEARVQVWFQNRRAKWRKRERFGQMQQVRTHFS

CTAATTAC: the binding signal with HESX1 [1] is 13.2 upbm affinity estimate (log intensity, higher = more binding, comparable within an allelic series); with SHOX [2], 12.8 upbm affinity estimate (log intensity, higher = more binding, comparable within an allelic series); in the assay with ALX4, 13.8 upbm affinity estimate (log intensity, higher = more binding, comparable within an allelic series); in the assay with HESX1 [3], 13.2 upbm affinity estimate (log intensity, higher = more binding, comparable within an allelic series); in the assay with MSX2, 13.2 upbm affinity estimate (log intensity, higher = more binding, comparable within an allelic series); with ALX1 [4], 12.2 upbm affinity estimate (log intensity, higher = more binding, comparable within an allelic series). In addition, the binding signal with ALX3 [5] is 8.37 upbm affinity estimate (log intensity, higher = more binding, comparable within an allelic series); with SHOX [6] it was 10.1 upbm affinity estimate (log intensity, higher = more binding, comparable within an allelic series); with ALX1 [7], 11.8 upbm affinity estimate (log intensity, higher = more binding, comparable within an allelic series); in the assay with ALX3 [8] it was 12.9 upbm affinity estimate (log intensity, higher = more binding, comparable within an allelic series); with PROP1 [9] it was 12 upbm affinity estimate (log intensity, higher = more binding, comparable within an allelic series); with HESX1 [10], 9.51 upbm affinity estimate (log intensity, higher = more binding, comparable within an allelic series). For the same sequence, the binding signal with PROP1 [11] is 12 upbm affinity estimate (log intensity, higher = more binding, comparable within an allelic series); in the assay with ALX3 [12], 11 upbm affinity estimate (log intensity, higher = more binding, comparable within an allelic series); in the assay with HESX1 [13], 11.8 upbm affinity estimate (log intensity, higher = more binding, comparable within an allelic series); with ALX3 [14] it was 10.5 upbm affinity estimate (log intensity, higher = more binding, comparable within an allelic series); with PROP1 [15] it was 7.85 upbm affinity estimate (log intensity, higher = more binding, comparable within an allelic series); in the assay with HESX1 [16], 7.95 upbm affinity estimate (log intensity, higher = more binding, comparable within an allelic series). Also, the binding signal is 12.9 upbm affinity estimate (log intensity, higher = more binding, comparable within an allelic series) in the assay with ALX1 [17] and 8.5 upbm affinity estimate (log intensity, higher = more binding, comparable within an allelic series) in the assay with ALX3 [18].
Regarding CAATTAAC, the binding signal in the assay with HESX1 [1] is 13.1 upbm affinity estimate (log intensity, higher = more binding, comparable within an allelic series); in the assay with SHOX [2], 12.1 upbm affinity estimate (log intensity, higher = more binding, comparable within an allelic series); with ALX4, 13.5 upbm affinity estimate (log intensity, higher = more binding, comparable within an allelic series); in the assay with HESX1 [3], 13.1 upbm affinity estimate (log intensity, higher = more binding, comparable within an allelic series); in the assay with MSX2, 13.1 upbm affinity estimate (log intensity, higher = more binding, comparable within an allelic series); with ALX1 [4] it was 11.8 upbm affinity estimate (log intensity, higher = more binding, comparable within an allelic series). Also, the binding signal is 8.37 upbm affinity estimate (log intensity, higher = more binding, comparable within an allelic series) with ALX3 [5]; 9.74 upbm affinity estimate (log intensity, higher = more binding, comparable within an allelic series) in the assay with SHOX [6]; 11.5 upbm affinity estimate (log intensity, higher = more binding, comparable within an allelic series) with ALX1 [7]; 12.7 upbm affinity estimate (log intensity, higher = more binding, comparable within an allelic series) with ALX3 [8]; 11.6 upbm affinity estimate (log intensity, higher = more binding, comparable within an allelic series) in the assay with PROP1 [9]; 9.81 upbm affinity estimate (log intensity, higher = more binding, comparable within an allelic series) with HESX1 [10]. The binding signal is 11.8 upbm affinity estimate (log intensity, higher = more binding, comparable within an allelic series) with PROP1 [11]; 10.8 upbm affinity estimate (log intensity, higher = more binding, comparable within an allelic series) in the assay with ALX3 [12]; 11.7 upbm affinity estimate (log intensity, higher = more binding, comparable within an allelic series) with HESX1 [13]; 10.3 upbm affinity estimate (log intensity, higher = more binding, comparable within an allelic series) with ALX3 [14]; 7.68 upbm affinity estimate (log intensity, higher = more binding, comparable within an allelic series) with PROP1 [15]; 7.95 upbm affinity estimate (log intensity, higher = more binding, comparable within an allelic series) with HESX1 [16]. Moreover, the binding signal with ALX1 [17] was 12.5 upbm affinity estimate (log intensity, higher = more binding, comparable within an allelic series); with ALX3 [18], 8.57 upbm affinity estimate (log intensity, higher = more binding, comparable within an allelic series).
TAATTGCA: the binding signal with HESX1 [1] is 12 upbm affinity estimate (log intensity, higher = more binding, comparable within an allelic series); in the assay with SHOX [2], 11.4 upbm affinity estimate (log intensity, higher = more binding, comparable within an allelic series); with HESX1 [3] it was 12.1 upbm affinity estimate (log intensity, higher = more binding, comparable within an allelic series); in the assay with MSX2, 13 upbm affinity estimate (log intensity, higher = more binding, comparable within an allelic series); with SHOX [6] it was 9.1 upbm affinity estimate (log intensity, higher = more binding, comparable within an allelic series); with PROP1 [9] it was 11.1 upbm affinity estimate (log intensity, higher = more binding, comparable within an allelic series). Further, the binding signal with HESX1 [10] is 8.74 upbm affinity estimate (log intensity, higher = more binding, comparable within an allelic series); with PROP1 [11], 11.1 upbm affinity estimate (log intensity, higher = more binding, comparable within an allelic series); with ALX3 [12] it was 10.2 upbm affinity estimate (log intensity, higher = more binding, comparable within an allelic series); with HESX1 [13] it was 10.6 upbm affinity estimate (log intensity, higher = more binding, comparable within an allelic series); with PROP1 [15], 7.7 upbm affinity estimate (log intensity, higher = more binding, comparable within an allelic series); with HESX1 [16], 7.5 upbm affinity estimate (log intensity, higher = more binding, comparable within an allelic series).
Take CAATTATC: the binding signal is 13 upbm affinity estimate (log intensity, higher = more binding, comparable within an allelic series) with HESX1 [1]; 11.8 upbm affinity estimate (log intensity, higher = more binding, comparable within an allelic series) with SHOX [2]; 13.2 upbm affinity estimate (log intensity, higher = more binding, comparable within an allelic series) in the assay with ALX4; 13.1 upbm affinity estimate (log intensity, higher = more binding, comparable within an allelic series) with HESX1 [3]; 13 upbm affinity estimate (log intensity, higher = more binding, comparable within an allelic series) with MSX2; 11.7 upbm affinity estimate (log intensity, higher = more binding, comparable within an allelic series) in the assay with ALX1 [4]. In addition, the binding signal was 8.4 upbm affinity estimate (log intensity, higher = more binding, comparable within an allelic series) with ALX3 [5]; 9.58 upbm affinity estimate (log intensity, higher = more binding, comparable within an allelic series) in the assay with SHOX [6]; 11.4 upbm affinity estimate (log intensity, higher = more binding, comparable within an allelic series) with ALX1 [7]; 12.5 upbm affinity estimate (log intensity, higher = more binding, comparable within an allelic series) with ALX3 [8]; 11.5 upbm affinity estimate (log intensity, higher = more binding, comparable within an allelic series) with PROP1 [9]; 9.41 upbm affinity estimate (log intensity, higher = more binding, comparable within an allelic series) in the assay with HESX1 [10]. Besides, the binding signal is 11.7 upbm affinity estimate (log intensity, higher = more binding, comparable within an allelic series) in the assay with PROP1 [11]; 10.6 upbm affinity estimate (log intensity, higher = more binding, comparable within an allelic series) in the assay with ALX3 [12]; 11.4 upbm affinity estimate (log intensity, higher = more binding, comparable within an allelic series) in the assay with HESX1 [13]; 10.1 upbm affinity estimate (log intensity, higher = more binding, comparable within an allelic series) with ALX3 [14]; 7.73 upbm affinity estimate (log intensity, higher = more binding, comparable within an allelic series) with PROP1 [15]; 8 upbm affinity estimate (log intensity, higher = more binding, comparable within an allelic series) with HESX1 [16]. In addition, the binding signal was 12.3 upbm affinity estimate (log intensity, higher = more binding, comparable within an allelic series) with ALX1 [17] and 8.56 upbm affinity estimate (log intensity, higher = more binding, comparable within an allelic series) with ALX3 [18].
As to CTAATTAG, the binding signal with HESX1 [1] was 14 upbm affinity estimate (log intensity, higher = more binding, comparable within an allelic series); with SHOX [2], 13.6 upbm affinity estimate (log intensity, higher = more binding, comparable within an allelic series); with ALX4, 14.6 upbm affinity estimate (log intensity, higher = more binding, comparable within an allelic series); in the assay with HESX1 [3], 13.7 upbm affinity estimate (log intensity, higher = more binding, comparable within an allelic series); with MSX2, 13.6 upbm affinity estimate (log intensity, higher = more binding, comparable within an allelic series); with ALX1 [4], 12.5 upbm affinity estimate (log intensity, higher = more binding, comparable within an allelic series). Also, the binding signal is 8.69 upbm affinity estimate (log intensity, higher = more binding, comparable within an allelic series) with ALX3 [5]; 11.1 upbm affinity estimate (log intensity, higher = more binding, comparable within an allelic series) with SHOX [6]; 12.1 upbm affinity estimate (log intensity, higher = more binding, comparable within an allelic series) with ALX1 [7]; 13 upbm affinity estimate (log intensity, higher = more binding, comparable within an allelic series) in the assay with ALX3 [8]; 12.4 upbm affinity estimate (log intensity, higher = more binding, comparable within an allelic series) with PROP1 [9]; 10.9 upbm affinity estimate (log intensity, higher = more binding, comparable within an allelic series) with HESX1 [10]. Besides, the binding signal with PROP1 [11] is 12.6 upbm affinity estimate (log intensity, higher = more binding, comparable within an allelic series); with ALX3 [12], 11.6 upbm affinity estimate (log intensity, higher = more binding, comparable within an allelic series); in the assay with HESX1 [13] it was 12.5 upbm affinity estimate (log intensity, higher = more binding, comparable within an allelic series); with ALX3 [14] it was 11.3 upbm affinity estimate (log intensity, higher = more binding, comparable within an allelic series); in the assay with PROP1 [15], 8.3 upbm affinity estimate (log intensity, higher = more binding, comparable within an allelic series); with HESX1 [16] it was 8.53 upbm affinity estimate (log intensity, higher = more binding, comparable within an allelic series). In addition, the binding signal in the assay with ALX1 [17] was 13.2 upbm affinity estimate (log intensity, higher = more binding, comparable within an allelic series); with ALX3 [18], 8.81 upbm affinity estimate (log intensity, higher = more binding, comparable within an allelic series).
